Measured values published in PubChem BioAssay (NCI).
This is part of a sample that, as a whole, favours compounds with a hit. Of some 83,000 tested, about 20% had one in any assay.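 The endpoint reported here, percent growth, reads 100 for growth as untreated, 0 for no net growth and -100 for all cells dead.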 Active and inactive are the calls of the source.

test system: SK-MEL-28 melanoma; experiment: NCI-60 one-dose screen, 48 h (100 = growth as untreated, 0 = no growth, -100 = all killed); details: 10 µM unless noted
Method: Growth inhibition of the SK-MEL-28 human tumor cell line is measured as a screen for anti-cancer activity. Cells are grown in 96 well plates and exposed to the test compound for 48 hours. Compounds are tested at a single concentration, which is 10^-5 M for most compounds. The reported endpoint is percent growth (GI% or GIPRCNT), where numbers from 0 - 100% represent growth inhibition, and numbers from -100% - 0 represent cell death. For example, a value of 40 represents 60% growth inhibition. A value of 0 means no net growth occurred over the course of the experiment. A value of -40 indicates 40% of cells at the beginning of the experiment died by the end of the experiment. A value of -100 means all cells are dead at the end of the experiment.
NCI-60 Human Tumor Cell Lines Screen was performed using the standard one-dose NCI protocol, which is described in more detail at https://dtp.cancer.gov/discovery_development/nci-60/default.htm.
Compounds with GIPRCNT values below 10 were considered active. Activity score was based on GIPRCNT using the following formula: […]
Score is 0 for GIPRCNT values of 100 or above, 50 for GIPRCNT values of 0, and 100 for GIPRCNT values of -100.

SMILES	growth
Cc1cc(Nc2nc(-c3ccncc3)nc3ccccc23)n[nH]1	69.1% (inactive)
NC(=O)c1cccc(N2Cc3ccccc3OC3=C2C(=O)c2c(O)ccc(O)c2C3=O)c1	-85.6% (active)
COc1ccc(N=C2NN=C(c3ccc(F)cc3)CS2)cc1OC	114% (inactive)
O=C(NCCCN1CCN(CCCNC(=O)C2CCCCC2)CC1)C1CCCCC1	99.7% (inactive)
O=P([O-])(O)OP(=O)([O-])O.[NH-][C@H]1CCCC[C@@H]1[NH-].[OH-].[OH-].[Pt+4]	118% (inactive)
O=C(COc1ccccc1)N1N=C(c2ccc(Cl)cc2)CC1c1c[nH]c2ccccc12 (stereo not given)	104% (inactive)
O=C(CNC(=O)c1cccc2ccccc12)Nc1ccccc1Oc1ccccc1	57.8% (inactive)
COc1ccc(C2=CC(c3ccc(Oc4ccnc5cc(Cl)ccc45)c(OC)c3)c3c(nc(OC)[nH]c3=O)N2)cc1 (stereo not given)	91.1% (inactive)
COc1cccc(/C=C2\SC(N3CCN(c4ccccn4)CC3)=NC2=O)c1	110% (inactive)
COc1ccc(/C=C2\CCCC3=C2NC(C)=NC3c2ccc(OC)c(OC)c2)cc1OC (stereo not given)	23% (inactive)
O=C(CNc1ccc(Cl)cc1)Nc1ccc(-c2nc3ccccc3s2)cc1	99.5% (inactive)
COc1cccc(-c2nc3sccn3c2-c2ccnc(NCCCNS(=O)(=O)c3ccc(F)cc3)n2)c1	38.1% (inactive)
COc1cc(C(=O)OCCCCCCCCCCC[P+](c2ccccc2)(c2ccccc2)c2ccccc2)ccc1O	-66.1% (active)
O=C1CCCCN1CCCCC#Cc1ccccc1C#Cc1ccccn1	110% (inactive)
C#CCC1(c2ccc(F)c(F)c2)NS(=O)(=O)c2ccccc21 (stereo not given)	121% (inactive)
COc1ccc(S(=O)(=O)Nc2cc(/C=C\c3cc(OC)c(OC)c(OC)c3)cc(OC)c2OC)cc1OC	52.5% (inactive)
COc1cc2c(cc1OCCCCn1c(-c3cc(=O)c4ccccc4o3)nc3ccccc31)N=C[C@@H]1CCCN1C2=O	124% (inactive)
COc1cc(/C=C2\CCCC3=C2N=C2SC(C)=NN2C3c2cc(OC)c(OC)c(OC)c2)cc(OC)c1OC (stereo not given)	26.3% (inactive)
O=[N+]([O-])c1cccc(-c2cc(-c3cc(Br)ccc3O)[nH]n2)c1	42.1% (inactive)
C/C1=C\CCC2(C)OC2CC2CCC(C)(O)C(CC1)C2(C)C (stereo not given)	119% (inactive)

SMILES	growth
CC(=O)Nc1nc(C(=O)N2N=C(C)/C(=C/c3ccccc3)C2=O)cs1	121% (inactive)
NS(=O)(=O)c1ccc(NCC(=O)Nc2ccc(-c3nc4ccccc4s3)cc2)cc1	99.4% (inactive)
CCOC(=O)C(Cc1ccccc1)n1c(O)c(C=Nc2ccc(C(=O)OCCN(CC)CC)cc2)sc1=O (stereo not given)	93.1% (inactive)
Cc1oc2ncnc(Nc3ccccc3)c2c1C(=O)NCCO	98.9% (inactive)
Cc1ccc(S(=O)(=O)OC2COCOC2C(OS(=O)(=O)c2ccc(C)cc2)C2OCOCC2OS(=O)(=O)c2ccc(C)cc2)cc1 (stereo not given)	118% (inactive)
O=S=Nc1ccc([N+](=O)[O-])cc1	107% (inactive)
O=S(=O)(NCCNc1cc(-c2cn(-c3ccccc3)nc2-c2ccccc2)ccn1)c1ccc(F)cc1	104% (inactive)
CN(C)C/C=C/C(=O)Nc1cc2c(Nc3ccc(F)c(Cl)c3F)ncnc2cc1OCCOC(F)F	49.4% (inactive)
N#Cc1c(NC(=O)c2ccc([N+](=O)[O-])o2)[n+]([O-])c2cc(F)c(F)cc2[n+]1[O-]	99.7% (inactive)
c1cc(-c2ccc3c(c2)OCO3)n2nccc2n1	105% (inactive)
O=C(Nc1ccc(Br)c(Cl)c1)c1cc(F)ccc1O	-7.64% (active)
FC(F)(F)c1cccc(-n2nnc3cnc(Nc4ccc(N5CCCCC5)cc4)nc32)c1	-0.691% (active)
CCCCCCCCCCCCCCCCC(Br)C(=O)O (stereo not given)	100% (inactive)
CCOC(=O)CC/C(C)=N\Nc1ccc([N+](=O)[O-])cc1	99.9% (inactive)
O=C(O)Cc1ccc2c(c1)Cc1cccnc1O2	109% (inactive)
CN=S(=O)(NC(=O)c1ccc(Cl)cc1Cl)c1ccc(Br)s1 (stereo not given)	102% (inactive)
COc1cc(/C=C/C(=O)c2ccc(NC(=O)CN3CCN(c4cc5c(cc4F)c(=O)c(C(=O)O)cn5C4CC4)CC3)cc2)cc(OC)c1OC	34% (inactive)
COc1ccc(NC(=O)/N=c2\oc3c(OC)cccc3cc2-c2cc3ccccc3[nH]2)cc1	81.9% (inactive)
COc1cc(NC(=O)CCl)ccc(=O)c1	85.4% (inactive)
CC/C=C\C/C=C\C[C@H](O)C/C=C1/C(=O)C=C[C@H]1C/C=C\CCC(=O)OC	22.5% [8.25 µM] (inactive)
